Results: PubChem BioAssay (EPA / NIEHS)
Records with an inconclusive call do not appear. The source made the active and inactive calls. How the source made its calls, unless noted: active means hit-call score of the fitted dose curve at least 0.9, where 1 is the maximum; inactive means score below 0.9.

Assays:
[1] = target: mouse Estrogen Receptor alpha (Era), Esr1 (gene 13982) (UniProt P19785); test: NVS_NR_mERa: NovaScreen (NVS) Nuclear Receptor Binding Assay for mouse Estrogen Receptor alpha (Era) (AID 2283378; active means hit-call score of the fitted dose curve at least 0.9, where 1 is the maximum;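 further: hit means loss of bound radioligand signal relative to DMSO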)
Summary of the method: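 Cell-free radioligand competitive displacement binding, read by filter-based scintillation counting 18 h after dosing. Primary screen run in duplicate at 25 uM, actives retested in concentration series; loss of signal versus DMSO.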

[2] = target: Agonist Androgen Response Element (ARE), AR (gene 367) (UniProt P10275); test: OT_AR_ARELUC_AG_1440: Odyssey Thera (OT) 24-hour CHO-K1 Luciferase Assay for Agonist Androgen Response Element (ARE) (AID 2283379; active means hit-call score of the fitted dose curve at least 0.9, where 1 is the maximum)
Summary of the method: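 Luminescence increase above DMSO, read after a 24 h compound treatment of CHO-K1 cells expressing an androgen response element luciferase reporter, gives the single primary endpoint; concentration-response fitting used the positive direction.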

[3] = target: Estrogen receptor beta (Homo sapiens) (UniProt Q92731); test: OT_ER_ERbERb_1440: Odyssey Thera (OT) 24-hour HEK293T Protein-Complementation Assay for Estrogen Receptor-beta/-beta Homodimer (AID 2283380; active means hit-call score of the fitted dose curve at least 0.9, where 1 is the maximum;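 further: fluorescence gain from ER beta LBD homodimer complementation read by laser scanning cytometry; scored as signal increase over DMSO baseline for both agonists and antagonists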)
Summary of the method: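 HEK293T cells stably expressing human ER-beta LBD (aa 310-547) PCA homodimer pair, dosed 24 h; formaldehyde-fixed, Draq5-stained. Readout: increase in nuclear (agonist) or nuclear plus cytoplasmic (antagonist) fluorescence intensity versus DMSO, gain-of-signal fitting.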

[4] = target: Estrogen receptor (Homo sapiens) (UniProt P03372); test: OT_ERa_GFPERaERE_0480: Odyssey Thera (OT) 8-hour HeLa Transcription Induction Assay for Estrogen Receptor (AID 2283381)
Summary of the method: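 Human cervical HeLa cells were treated for 8 hours, after which ERE-driven GFP induction was measured by fluorescence microscopy; increases over DMSO baseline defined activity.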

[5] = target: Estrogen receptor (Homo sapiens) (UniProt P03372); test: OT_ERa_GFPERaERE_0120: Odyssey Thera (OT) 2-hour HeLa Transcription Induction Assay for Estrogen Receptor (AID 2283382; active means hit-call score of the fitted dose curve at least 0.9, where 1 is the maximum)
Summary of the method: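 Cells (human cervical HeLa) receive compound, incubate 2 hours, then are imaged for fluorescent reporter induction. Images are quantified by high content analysis, and activity is fitted as gain of signal against DMSO.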

[6] = target: Bile acid receptor (Homo sapiens) (UniProt Q96RI1); test: OT_FXR_FXRSRC1_0480: Odyssey Thera (OT) 8-hour HEK293T Protein-Complementation Assay for Farnesoid X receptor/SRC-1 Co-activator (AID 2283383; active means hit-call score of the fitted dose curve at least 0.9, where 1 is the maximum)
Summary of the method: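 PCA, HEK293T, 8 h compound exposure; FXR–SRC-1 binding reconstitutes split reporter; fluorescence intensity; positive-direction fit vs DMSO.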

[7] = target: Bile acid receptor (Homo sapiens) (UniProt Q96RI1); test: OT_FXR_FXRSRC1_1440: Odyssey Thera (OT) 24-hour HEK293T Protein-Complementation Assay for Farnesoid X receptor/SRC-1 Co-activator (AID 2283384; active means hit-call score of the fitted dose curve at least 0.9, where 1 is the maximum)
Summary of the method: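 Measures ligand-driven FXR–SRC-1 co-activator recruitment in HEK293T via fragment complementation, fluorescence intensity at 24 h. DMSO served as negative control and baseline for gain-of-signal fitting.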

[8] = target: Retinoic acid receptor RXR-alpha (Homo sapiens) (UniProt P19793); test: OT_NURR1_NURR1RXRa_0480: Odyssey Thera (OT) 8-hour HEK293T Protein Complementation Assay for Nurr1/retinoid X receptor (RXR) (AID 2283385; active means hit-call score of the fitted dose curve at least 0.9, where 1 is the maximum)
Summary of the method: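 Interaction of bait and prey reconstitutes a functional reporter, whose fluorescence was measured in HEK293T cells dosed with compound for 8 hours. Signal gain relative to DMSO defined the single endpoint.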

[9] = target: Retinoic acid receptor RXR-alpha (Homo sapiens) (UniProt P19793); test: OT_NURR1_NURR1RXRa_1440: Odyssey Thera (OT) 24-hour HEK293T Protein Complementation Assay for Nurr1/retinoid X receptor (RXR) (AID 2283386; active means hit-call score of the fitted dose curve at least 0.9, where 1 is the maximum)
Summary of the method: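 Steps: fragment-tagged Nurr1 and RXRα expressed in HEK293T; compounds added; after 24 h, complemented reporter quantified by fluorescence intensity; signal increase over DMSO fitted as the single endpoint.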

[10] = target: Peroxisome proliferator-activated receptor gamma (Homo sapiens) (UniProt P37231); test: OT_PPARg_PPARgSRC1_1440: Odyssey Thera (OT) 24-hour Protein-Complementation Assay for Peroxisome Proliferator-activated Receptor Gamma/ SRC-1 Co-activator (AID 2283388; active means hit-call score of the fitted dose curve at least 0.9, where 1 is the maximum)
Summary of the method: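 HEK293T transiently transfected with PPARg/SRC-1 split-Venus YFP fusions 48 h before dosing, then treated 24 h at 37C. Fixed cells imaged; nuclear/cytoplasmic 488 nm fluorescence ratio, gain of signal versus DMSO.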

[11] = CEETOX_H295R_11DCORT: CeeTox H295R High-throughput Steroidogenesis Assay for 11-Deoxycortisol (11DCORT) (AID 2283432); details: actives raise or lower the signal;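 on AC50: human adrenal H295R cells prestimulated with 10 µM forskolin for 48 h; 11-deoxycortisol secreted into the medium measured by LC-MS/MS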
Summary of the method: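 Steroidogenesis in human H295R cells: 48 h chemical exposure after forskolin priming, 11-deoxycortisol measured by LC-MS/MS.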

[12] = CEETOX_H295R_OHPREG: CeeTox H295R High-throughput Steroidogenesis Assay for OH-Pregnenolone (OHPREG) (AID 2283434); details: actives raise or lower the signal
Summary of the method: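 Readout: HPLC-MS/MS of 17alpha-hydroxypregnenolone in medium after 48 h chemical exposure of H295R cells pretreated with forskolin. Values fitted bidirectionally relative to DMSO; chemicals reducing viability to 20–70% were retested after 10-fold dilution.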

[13] = CEETOX_H295R_OHPROG: CeeTox H295R High-throughput Steroidogenesis Assay for OH-Progesterone (OHPROG) (AID 2283435); details: actives raise or lower the signal;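 on AC50: human adrenal H295R cells primed 48 h with 10 µM forskolin; 17alpha-hydroxyprogesterone secreted into medium measured by HPLC-MS/MS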
Summary of the method: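 Steps: seed H295R cells and adhere overnight; stimulate with 10 uM forskolin for 48 h; replace with chemical-containing medium (0.1% DMSO) for 48 h; extract medium with MTBE; quantify 17alpha-hydroxyprogesterone by reverse-phase C18 HPLC-MS/MS against a 7-point curve.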

[14] = CEETOX_H295R_ANDR: CeeTox H295R High-throughput Steroidogenesis Assay for Androstenedione (ANDR) (AID 2283436); details: actives raise or lower the signal;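 further: human H295R adrenal cells exposed for 48 h with androstenedione measured in medium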
Summary of the method: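 Steroidogenesis in H295R adrenal cells after 48 h dosing; androstenedione quantified by LC-MS/MS, with DMSO as negative control and baseline for bidirectional curve fitting.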

[15] = CEETOX_H295R_CORTIC: CeeTox H295R High-throughput Steroidogenesis Assay for Corticosterone (CORTIC) (AID 2283437); details: actives raise or lower the signal;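 further: corticosterone secreted into medium quantified by mass spectrometry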
Summary of the method: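 Steps: seed H295R, adhere overnight; 10 uM forskolin 48 h; replace with chemical (0.1% DMSO) 48 h; extract medium with MTBE; quantify corticosterone by HPLC-MS/MS; score bidirectionally vs DMSO.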

[16] = CEETOX_H295R_CORTISOL: CeeTox H295R High-throughput Steroidogenesis Assay for Cortisol (AID 2283438); details: actives raise or lower the signal;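 further: cortisol secreted into medium quantified by LC-MS/MS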
Summary of the method: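 Cortisol synthesis by H295R cells is measured 48 h after chemical dosing, following a 48 h stimulation with 10 uM forskolin. Hormone is extracted and quantified by HPLC-MS/MS, and activity is fitted bidirectionally against the DMSO control.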

[17] = CEETOX_H295R_DOC: CeeTox H295R High-throughput Steroidogenesis Assay for DOC (AID 2283439); details: actives raise or lower the signal
Summary of the method: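 Steps: seed H295R, adhere overnight; 10 uM forskolin 48 h; replace with chemical medium (0.1% DMSO) 48 h; collect medium, MTBE extraction, HPLC-MS/MS for DOC. Viability then checked by MTT; cytotoxic chemicals diluted until viability ≥70%.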

[18] = CEETOX_H295R_ESTRADIOL: CeeTox H295R High-throughput Steroidogenesis Assay for Estradiol (AID 2283440); details: actives raise or lower the signal;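 further: estradiol secreted into medium quantified by LC-MS/MS after dansyl derivatisation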
Summary of the method: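 H295R cells pre-stimulated 48 h with 10 uM forskolin, then exposed 48 h to chemical in 0.1% DMSO. Medium estradiol quantified by MTBE extraction, dansyl derivatisation and HPLC-MS/MS; bidirectional fit versus DMSO; MTT viability required >/=70%.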

[19] = target: rat Serotonin Transporter (SERT), Slc6a4 (gene 25553) (UniProt P31652); test: NVS_TR_rSERT: NovaScreen (NVS) Transporter Assay for rat Serotonin Transporter (SERT) (AID 2283375; active means hit-call score of the fitted dose curve at least 0.9, where 1 is the maximum)
Summary of the method: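 Rat forebrain membranes; radioligand displacement at SERT read by filter-based scintillation counting, 1 h after dosing. Screened in duplicate at 25 uM, actives then run in concentration series; loss of signal versus DMSO baseline.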

Chain of Peroxisome proliferator-activated receptor gamma (Homo sapiens) (P37231 whole entry, looked up, the tested form may be a part): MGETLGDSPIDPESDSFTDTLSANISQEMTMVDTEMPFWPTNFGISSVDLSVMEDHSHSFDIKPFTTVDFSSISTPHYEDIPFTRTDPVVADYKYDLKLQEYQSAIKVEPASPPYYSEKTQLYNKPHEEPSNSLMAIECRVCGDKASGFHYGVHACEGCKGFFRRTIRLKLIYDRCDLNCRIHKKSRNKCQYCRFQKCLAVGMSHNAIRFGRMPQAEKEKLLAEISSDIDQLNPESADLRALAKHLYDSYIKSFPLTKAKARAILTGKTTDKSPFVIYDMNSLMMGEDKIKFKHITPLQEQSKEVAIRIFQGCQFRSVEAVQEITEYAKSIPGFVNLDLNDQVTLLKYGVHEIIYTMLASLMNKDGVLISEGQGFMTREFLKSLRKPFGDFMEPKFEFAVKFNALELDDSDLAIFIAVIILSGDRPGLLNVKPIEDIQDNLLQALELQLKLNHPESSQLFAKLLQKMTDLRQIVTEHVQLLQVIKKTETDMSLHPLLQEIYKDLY
Chain of Estrogen receptor beta (Homo sapiens) (Q92731 whole entry, looked up, the tested form may be a part): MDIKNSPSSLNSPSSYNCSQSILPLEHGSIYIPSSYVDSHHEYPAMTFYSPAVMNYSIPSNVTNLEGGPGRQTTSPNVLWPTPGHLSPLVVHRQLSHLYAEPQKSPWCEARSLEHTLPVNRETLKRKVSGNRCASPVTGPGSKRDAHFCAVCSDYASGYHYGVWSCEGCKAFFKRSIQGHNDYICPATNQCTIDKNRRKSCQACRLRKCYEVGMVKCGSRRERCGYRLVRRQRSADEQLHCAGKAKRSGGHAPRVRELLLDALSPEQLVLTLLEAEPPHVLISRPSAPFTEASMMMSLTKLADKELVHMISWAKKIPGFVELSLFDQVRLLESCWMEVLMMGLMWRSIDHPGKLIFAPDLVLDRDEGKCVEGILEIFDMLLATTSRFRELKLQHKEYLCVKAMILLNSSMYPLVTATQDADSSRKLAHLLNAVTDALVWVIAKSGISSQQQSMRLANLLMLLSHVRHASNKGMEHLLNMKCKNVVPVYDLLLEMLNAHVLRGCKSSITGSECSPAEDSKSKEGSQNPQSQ
Chain of Bile acid receptor (Homo sapiens) (Q96RI1 whole entry, looked up, the tested form may be a part): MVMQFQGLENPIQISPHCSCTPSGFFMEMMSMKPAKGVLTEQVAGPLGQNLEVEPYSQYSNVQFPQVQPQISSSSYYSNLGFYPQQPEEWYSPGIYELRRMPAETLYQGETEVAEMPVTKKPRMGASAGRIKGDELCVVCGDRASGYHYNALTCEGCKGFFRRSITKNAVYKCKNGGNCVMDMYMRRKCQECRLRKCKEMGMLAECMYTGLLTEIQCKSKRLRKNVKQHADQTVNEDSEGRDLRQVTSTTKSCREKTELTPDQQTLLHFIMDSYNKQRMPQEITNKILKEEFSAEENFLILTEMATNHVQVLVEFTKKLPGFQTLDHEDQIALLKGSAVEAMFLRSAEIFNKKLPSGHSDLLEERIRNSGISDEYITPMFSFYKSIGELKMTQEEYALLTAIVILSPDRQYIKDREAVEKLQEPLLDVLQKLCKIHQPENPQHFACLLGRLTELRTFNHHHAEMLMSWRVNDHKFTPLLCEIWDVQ
Chain of Retinoic acid receptor RXR-alpha (Homo sapiens) (P19793 whole entry, looked up, the tested form may be a part): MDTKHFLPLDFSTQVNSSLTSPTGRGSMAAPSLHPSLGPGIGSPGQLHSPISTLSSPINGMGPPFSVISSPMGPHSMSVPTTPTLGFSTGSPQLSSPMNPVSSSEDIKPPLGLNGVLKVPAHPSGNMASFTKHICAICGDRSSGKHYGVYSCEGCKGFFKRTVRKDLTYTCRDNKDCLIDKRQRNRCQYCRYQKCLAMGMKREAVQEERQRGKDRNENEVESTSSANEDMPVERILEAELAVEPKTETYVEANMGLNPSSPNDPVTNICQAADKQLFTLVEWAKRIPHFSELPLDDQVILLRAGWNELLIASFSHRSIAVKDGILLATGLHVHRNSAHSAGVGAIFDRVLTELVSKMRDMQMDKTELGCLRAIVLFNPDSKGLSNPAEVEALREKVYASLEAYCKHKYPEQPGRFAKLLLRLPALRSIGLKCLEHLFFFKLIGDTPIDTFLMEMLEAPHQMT
Chain of Estrogen receptor (Homo sapiens) (P03372 whole entry, looked up): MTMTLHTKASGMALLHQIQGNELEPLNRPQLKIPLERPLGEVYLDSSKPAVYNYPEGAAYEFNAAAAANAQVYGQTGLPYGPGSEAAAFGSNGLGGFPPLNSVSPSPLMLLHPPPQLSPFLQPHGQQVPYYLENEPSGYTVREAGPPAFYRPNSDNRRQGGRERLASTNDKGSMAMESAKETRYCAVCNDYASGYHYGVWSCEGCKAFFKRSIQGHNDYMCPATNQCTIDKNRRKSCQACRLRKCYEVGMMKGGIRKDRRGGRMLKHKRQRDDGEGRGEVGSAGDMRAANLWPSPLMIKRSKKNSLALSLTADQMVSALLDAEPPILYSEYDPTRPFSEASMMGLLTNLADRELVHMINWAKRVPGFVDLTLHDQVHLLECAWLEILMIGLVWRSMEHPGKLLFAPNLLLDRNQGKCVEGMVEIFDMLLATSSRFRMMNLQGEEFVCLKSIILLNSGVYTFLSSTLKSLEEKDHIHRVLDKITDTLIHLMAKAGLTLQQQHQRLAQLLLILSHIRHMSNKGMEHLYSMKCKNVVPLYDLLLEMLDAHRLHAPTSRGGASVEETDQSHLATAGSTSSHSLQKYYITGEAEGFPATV
Chain of Agonist Androgen Response Element (ARE), AR (gene 367) (P10275 whole entry, looked up): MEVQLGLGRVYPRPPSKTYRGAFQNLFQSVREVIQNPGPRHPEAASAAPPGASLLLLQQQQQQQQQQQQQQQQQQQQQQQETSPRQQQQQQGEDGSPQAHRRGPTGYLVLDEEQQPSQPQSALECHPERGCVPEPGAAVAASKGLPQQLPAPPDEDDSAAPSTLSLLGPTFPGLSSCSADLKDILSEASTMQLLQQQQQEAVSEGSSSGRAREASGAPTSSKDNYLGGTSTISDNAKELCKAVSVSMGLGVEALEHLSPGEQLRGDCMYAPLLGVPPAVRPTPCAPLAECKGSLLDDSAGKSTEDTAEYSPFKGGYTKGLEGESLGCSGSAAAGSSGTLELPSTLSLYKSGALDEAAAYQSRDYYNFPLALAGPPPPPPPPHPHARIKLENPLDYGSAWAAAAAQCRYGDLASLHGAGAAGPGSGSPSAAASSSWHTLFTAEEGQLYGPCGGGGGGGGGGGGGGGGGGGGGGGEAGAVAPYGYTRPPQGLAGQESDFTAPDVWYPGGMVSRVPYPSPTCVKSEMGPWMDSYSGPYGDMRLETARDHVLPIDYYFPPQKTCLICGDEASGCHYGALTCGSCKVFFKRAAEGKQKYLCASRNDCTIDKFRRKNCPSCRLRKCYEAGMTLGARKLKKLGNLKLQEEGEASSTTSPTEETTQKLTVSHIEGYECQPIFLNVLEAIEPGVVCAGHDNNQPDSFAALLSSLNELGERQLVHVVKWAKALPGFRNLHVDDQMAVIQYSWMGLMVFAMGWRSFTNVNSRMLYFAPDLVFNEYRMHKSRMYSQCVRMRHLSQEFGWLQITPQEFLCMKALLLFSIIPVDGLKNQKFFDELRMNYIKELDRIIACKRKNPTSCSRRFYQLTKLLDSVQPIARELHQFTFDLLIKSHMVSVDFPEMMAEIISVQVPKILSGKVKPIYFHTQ
Chain of rat Serotonin Transporter (SERT), Slc6a4 (gene 25553) (P31652 whole entry, looked up): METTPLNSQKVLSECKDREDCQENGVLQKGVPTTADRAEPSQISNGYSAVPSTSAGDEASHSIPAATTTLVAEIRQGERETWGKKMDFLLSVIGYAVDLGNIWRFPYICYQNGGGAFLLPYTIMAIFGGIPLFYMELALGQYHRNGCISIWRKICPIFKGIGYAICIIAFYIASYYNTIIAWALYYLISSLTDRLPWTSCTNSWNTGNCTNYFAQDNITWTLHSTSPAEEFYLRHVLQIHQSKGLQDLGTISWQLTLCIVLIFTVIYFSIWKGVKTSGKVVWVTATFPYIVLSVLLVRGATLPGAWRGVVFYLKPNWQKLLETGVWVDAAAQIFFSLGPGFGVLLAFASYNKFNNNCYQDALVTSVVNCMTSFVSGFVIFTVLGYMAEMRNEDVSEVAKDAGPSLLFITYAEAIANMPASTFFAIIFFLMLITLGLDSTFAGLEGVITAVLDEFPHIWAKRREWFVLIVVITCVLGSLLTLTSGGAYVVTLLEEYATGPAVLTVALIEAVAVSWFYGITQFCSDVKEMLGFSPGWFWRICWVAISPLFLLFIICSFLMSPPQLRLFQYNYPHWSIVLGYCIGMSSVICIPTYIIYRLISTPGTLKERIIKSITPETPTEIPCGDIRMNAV
Chain of mouse Estrogen Receptor alpha (Era), Esr1 (gene 13982) (P19785 whole entry, looked up): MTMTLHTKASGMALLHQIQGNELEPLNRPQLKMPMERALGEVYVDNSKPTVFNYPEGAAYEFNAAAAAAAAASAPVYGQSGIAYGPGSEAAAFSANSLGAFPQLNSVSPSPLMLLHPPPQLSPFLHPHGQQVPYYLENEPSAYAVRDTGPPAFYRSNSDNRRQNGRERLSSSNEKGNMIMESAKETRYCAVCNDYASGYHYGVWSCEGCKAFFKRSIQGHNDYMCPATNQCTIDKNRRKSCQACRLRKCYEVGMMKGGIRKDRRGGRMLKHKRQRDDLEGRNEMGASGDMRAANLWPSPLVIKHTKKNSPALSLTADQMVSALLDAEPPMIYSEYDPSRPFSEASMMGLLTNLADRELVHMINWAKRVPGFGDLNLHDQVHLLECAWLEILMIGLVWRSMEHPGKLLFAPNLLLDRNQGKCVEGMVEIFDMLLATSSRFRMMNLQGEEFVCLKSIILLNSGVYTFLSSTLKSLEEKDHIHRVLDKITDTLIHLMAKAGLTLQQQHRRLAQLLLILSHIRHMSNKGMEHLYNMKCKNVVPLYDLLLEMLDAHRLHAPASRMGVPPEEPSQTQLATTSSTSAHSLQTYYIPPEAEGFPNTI

Question: Which results are given for `CCCCCCCCCc1ccc(OCCO)cc1`?
Answer: outcome [1]: inactive; AC50 [2]: 0.238 µM (active); AC50 [3]: 4.63 µM (active); outcome [4]: inactive; outcome [5]: inactive; AC50 [6]: 4.7 µM (active); AC50 [7]: 28.8 µM (active); outcome [8]: inactive; AC50 [9]: 32.9 µM (active); outcome [10]: inactive; outcome [11]: inactive; outcome [12]: inactive; outcome [13]: inactive; outcome [14]: inactive; outcome [15]: inactive; outcome [16]: inactive; outcome [17]: inactive; outcome [18]: inactive

Question: Which AC50 [19] does the source give for `CCN(CC)c1ccc2c(c1)Oc1cc(N(CC)CC)ccc1C21OC(=O)c2ccccc21` here?
Answer: 8.16 µM (active)

Question: With `CCn1c2ccccc2c2ccccc21` as the molecule, how does the AC50 [11] read?
Answer: 50 µM (active)

Question: What about the outcome [12] of the same molecule?
Answer: inactive

Question: And the AC50 [13]?
Answer: 50 µM (active)

Question: What about the AC50 [14] of the same molecule?
Answer: 50 µM (active)

Question: And the outcome [15]?
Answer: inactive

Question: What about the outcome [16] of the same molecule?
Answer: inactive

Question: What about the outcome [17] of the same molecule?
Answer: inactive

Question: With `CCN=C1C=CC(=C(c2ccc(N(CC)CC)cc2)c2ccc(N(CC)CC)cc2)c2ccccc21` as the molecule, how does the outcome [2] read?
Answer: inactive

Question: And the outcome [3]?
Answer: inactive

Question: What about the outcome [4] of the same molecule?
Answer: inactive

Question: What about the outcome [5] of the same molecule?
Answer: inactive

Question: What about the outcome [10] of the same molecule?
Answer: inactive

Question: With `CCCCOC(=O)C(C)O` (stereo unspecified) as the molecule, how does the outcome [4] read?
Answer: inactive

Question: And the AC50 [5]?
Answer: 2.95 µM (active)

Question: What about the outcome [6] of the same molecule?
Answer: inactive

Question: What about the outcome [8] of the same molecule?
Answer: inactive

Question: And the outcome [10]?
Answer: inactive

Question: Which results are given for `CC(C)OC=O`?
Answer: outcome [4]: inactive; outcome [5]: inactive; outcome [6]: inactive; outcome [7]: inactive; outcome [8]: inactive; outcome [9]: inactive; outcome [10]: inactive

Question: Which results are given for `CC1CCCCC1`?
Answer: outcome [11]: inactive; outcome [12]: inactive; outcome [13]: inactive; outcome [14]: inactive; outcome [15]: inactive; outcome [16]: inactive; outcome [17]: inactive; outcome [18]: inactive

Question: With `O=C(c1ccccc1)c1ccc(Cl)cc1` as the molecule, how does the outcome [11] read?
Answer: inactive

Question: What about the outcome [12] of the same molecule?
Answer: inactive

Question: What about the AC50 [13] of the same molecule?
Answer: 37.9 µM (active)

Question: What about the outcome [14] of the same molecule?
Answer: inactive

Question: What about the outcome [15] of the same molecule?
Answer: inactive

Question: What about the outcome [16] of the same molecule?
Answer: inactive

Question: And the outcome [17]?
Answer: inactive

Question: Which results are given for `CCOC(=O)C1CC(=O)C(=C(O)C2CC2)C(=O)C1` (stereo unspecified)?
Answer: outcome [3]: inactive; outcome [4]: inactive; outcome [5]: inactive; outcome [6]: inactive; outcome [8]: inactive; outcome [9]: inactive; outcome [10]: inactive

Question: Which outcome [11] does the source give for `Nc1cccnc1N` here?
Answer: inactive

Question: And the outcome [12]?
Answer: inactive

Question: And the outcome [13]?
Answer: inactive

Question: What about the outcome [15] of the same molecule?
Answer: inactive

Question: And the outcome [16]?
Answer: inactive

Question: What about the outcome [17] of the same molecule?
Answer: inactive

Question: With `CCOCOCC` as the molecule, how does the outcome [11] read?
Answer: inactive

Question: And the outcome [12]?
Answer: inactive

Question: What about the outcome [13] of the same molecule?
Answer: inactive

Question: What about the outcome [14] of the same molecule?
Answer: inactive

Question: And the outcome [15]?
Answer: inactive

Question: And the outcome [16]?
Answer: inactive

Question: What about the outcome [17] of the same molecule?
Answer: inactive

Question: What about the outcome [18] of the same molecule?
Answer: inactive

Question: Which results are given for `CCOC(OCC)OCC`?
Answer: outcome [3]: inactive; outcome [4]: inactive; outcome [5]: inactive; outcome [9]: inactive; outcome [10]: inactive

Question: With `OCCC(O)CO` (stereo unspecified) as the molecule, how does the outcome [11] read?
Answer: inactive

Question: And the outcome [12]?
Answer: inactive

Question: And the outcome [13]?
Answer: inactive

Question: And the outcome [15]?
Answer: inactive

Question: And the outcome [16]?
Answer: inactive

Question: And the outcome [17]?
Answer: inactive

Question: Which outcome [11] does the source give for `Oc1ccc2c(c1)CCC2` here?
Answer: inactive

Question: What about the outcome [14] of the same molecule?
Answer: inactive

Question: What about the outcome [15] of the same molecule?
Answer: inactive

Question: And the outcome [16]?
Answer: inactive

Question: And the outcome [17]?
Answer: inactive

Question: What about the AC50 [18] of the same molecule?
Answer: 39.1 µM (active)
